# Most compounds without a hit are left out; they make up all but 21% or so of the library.
# Shiga toxin inh: blocks Shiga toxin action in Vero cells; AID 2315; Vero cells, Shiga toxin protein synthesis inhibition reporter; inhibition, % at 38.7 µM; hit rate 9.2% among 290,000; in the data active = inhibition mostly above about 28%, no sharp cut-off; inactive = mostly below about 43%; note: 0% is about no effect
# HCV inhibitor: inhibitors of hepatitis C virus infection; hit rate 3.4% among 340,000; Potency, µM (top dose mostly 41.8 µM), without a hit: at the top dose activity change, negative = inhibition, actives largely listed as inhibitors; Huh7.5.1 HCVcc-Cre infection, luciferase reporter, 44 h; note: potency is the fitted concentration of half-maximal effect; % is set by controls: 0 for no effect and ±100 for the full control effect
#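 Seed cells (1,000/well) for 4 h; treat with compound and infect with HCVcc-Cre, moi about 0.5. Incubate 44 h, then detect luciferase activity.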
# Pf growth 96h: P. falciparum growth inhibition at 96 hours | P. falciparum luciferase reporter growth, 96 h | Potency, µM (titrated, usually from 28.7 µM), inactives show top-dose activity change, negative = inhibition, actives largely listed as inhibitors | hit rate 6.9% among 320,000; note: potency is the fitted concentration of half-maximal effect; % is set by controls: 0 for no effect and ±100 for the full control effect
#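 Cell-based qHTS: luciferase-tagged P. falciparum in erythrocytes (2% hematocrit, 0.05% parasitemia final) incubated with compounds for 96 hours, 37 C, 5% CO2; luciferase detection reagent then added and luminescence measured.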
# Cycloheximide cs: affects cycloheximide protein synthesis inhibition readout, counter-screen; cell reporter, cycloheximide protein synthesis inhibition counterscreen; max response, %; hit rate 12% among 300,000; in the data active = max response mostly above about 13%, no sharp cut-off; inactive = mostly below about 14%; note: read at 38.3 µM for the half of the compounds with a filed dose; 0% is about no effect
# AMA1-RON2 inh: inhibitors of Plasmodium falciparum AMA1-RON2 interaction | AlphaScreen AMA1-biotinylated RON2 peptide binding | Potency, µM (series often up to 58.2 µM), inactives show top-dose activity change, negative = inhibition, hits mostly inhibitors | hit rate 0.2% among 360,000 | AID 720542;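 note: potency is the fitted concentration of half-maximal effect; 0% = vehicle wells and -100% = peptide control; nearly all actives have a fitted effect of over 45% in size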
#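 AMA1 (3D7) with his tag at 25 nM final met compounds first, then biotinylated RON2 peptide at 25 nM; detection used donor plus acceptor beads, 10 µg/mL apiece, read by AlphaScreen after 30 min at room temperature.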
# Pf growth 48h: P. falciparum growth inhibition at 48 hours (one generation) | P. falciparum luciferase growth in erythrocytes, 48 h | Potency, µM (titrated, usually from 28.7 µM), for inactives: at the top dose activity change, negative = inhibition, hits mostly inhibitors | hit rate 5.9% among 310,000; note: potency is the fitted concentration of half-maximal effect; % is set by controls: 0 for no effect and ±100 for the full control effect
#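 Erythrocytes infected with P. falciparum carrying an integrated firefly luciferase reporter (2% hematocrit, 0.1% parasitemia final) were exposed to compounds in RPMI 1640 with 0.5% Albumax at 37 C, 5% CO2. Growth inhibition was scored as reduced luminescence.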
# Numbers without * were called inactive; ? = inconclusive; nt = no result given. Unless noted, calls come from the whole dose curve; as a rule, active = well fitted curve in the direction sought with a large enough effect; inconclusive = small, poorly fitted or top-dose-only effect, or another doubt; inactive = no such curve, though single readings can be large; an effect the other way counts as inactive or inconclusive.
SMILES,Shiga toxin inh,HCV inhibitor,Pf growth 96h,Cycloheximide cs,AMA1-RON2 inh,Pf growth 48h
CCO[C@H]1OC(C(=O)N2CCN(Cc3ccc4c(c3)OCO4)CC2)=C[C@@H](c2cn(C(C)=O)c3ccccc23)[C@@H]1CCCO,-15,?,7.4µM*,2,-18%,1µM*
Cc1ccc(NCC(=O)N/N=C/c2c[nH]c3ccccc23)cc1,21,-2%,?,9,12%,?
O=c1c2c([nH]n1-c1ccccc1)C[C@@H](C1CCCCC1)O[C@H]2c1ccc(F)cc1,nt,nt,nt,nt,-15%,nt
COc1ccc(-c2ccc3c(c2)C2CC3CCN2S(=O)(=O)c2ccccc2C)cc1 (configuration not stated),nt,?,nt,nt,0%,nt
COc1ccc(CN=Cc2[nH]c3ccc(Br)c(Cl)c3c2O)cc1,-2,3%,?,-5,3%,3.7µM*
Cc1cccc2c1N(CCCOc1ccc(C(C)(C)C)cc1)C(=O)C2=O,-31,?,9.3µM*,-2,?,nt
CCOC(=O)C1(CCc2ccccc2)CCN(Cc2c(O)cccc2OC)CC1,-11,?,31%,1,-10%,0.26µM*
O=C(CSc1nnnn1C1CCCC1)NCCc1ccccc1,49*,4%,31%,23*,-19%,23%
Cc1ccc(N(O)C(=O)NCCCCNC(=O)N(O)c2ccc(C)cc2)cc1,52*,-12%,24%,36*,-14%,?
CCC1CCc2sc(C(=O)O)cc2C1 (configuration not stated),-13,11%,3.3µM*,-3,0%,6%
C=CCN=C1N[C@@H](c2ccc(Br)cc2)C(C(=O)OC)=C(C)N1Cc1ccccc1,8,nt,?,-6,nt,?
COCCNC(=S)N1CCC(c2nc(-c3ccc(N(C)C)cc3)no2)CC1,49,-10%,29%,24*,-13%,?
O=C(CCc1nc2ccccc2c(=O)[nH]1)Nc1ccccc1N1CCCCC1,nt,nt,nt,nt,8%,nt
O=C1NC[C@H](Cc2ccccc2)N(C[C@H]2CCCN2C[C@H](Cc2ccccc2)N2C[C@H](Cc3ccccc3)N(CC3CCCCC3)C(=O)C2=O)C1=O,nt,8.9µM*,nt,nt,-5%,nt
C[C@H](CO)N1C[C@H](C)[C@@H](CN(C)C(=O)Nc2ccc3c(c2)OCO3)Oc2ccc(NC(=O)Nc3ccc4c(c3)OCO4)cc2C1=O,nt,-19%,nt,nt,-15%,nt
Cc1cccc(NC(=O)c2c([N+](=O)[O-])cnn2C)c1,nt,5%,-29%,4,15%,-2%
COC(=O)c1cc(C)sc1NC(=O)CCCC(=O)O,-6,4%,9.3µM*,-2,1%,-2%
S=c1[nH]nc(-c2n[nH]c3c2CCC3)n1/N=C/C=C/c1ccccc1,-2,31%,-1%,-2,75%,-10%
Cc1ccc(Nc2ncnc(Cl)c2N)cc1,nt,-13%,nt,nt,-4%,nt
Cc1ccc(CS(=O)(=O)CC(C)(O)c2ccccc2)cc1 (configuration not stated),8,14%,?,-5,0%,-6%
COc1ccc(NC(=O)CN2C(=O)NC3(CCCC3)C2=O)cc1S(=O)(=O)N1CCCCC1,nt,1%,?,nt,-7%,12%
Cc1ccc(Nc2nc(C)nc3c2oc2ccccc23)cc1,22,-46%,?,11*,-11%,?
CCOC(=O)Cc1c(-c2cccc(Br)c2)nc2c3ccccc3ccn12,nt,nt,nt,nt,-10%,nt
Cc1nc(NC(=O)c2ccccc2O)sc1C,41,4%,24%,18*,8%,nt
COc1ccccc1Oc1ccc(S(=O)(=O)N2CCCC2)cc1,17,?,-11%,8,2%,-3%
Cc1cc(C)c2c(N)c(C(=O)c3ccccc3)oc2n1,-6,nt,2.3µM*,1,31%,16%
CC(C)c1ccc(NC(=O)c2ccccc2NC(=O)C2CCCCC2C(=O)O)cc1 (configuration not stated),60*,-4%,169%,39*,-7%,141%
O=C(c1ccc(Cl)cc1)N1CCN(c2ccnc3cc(Cl)ccc23)CC1,-4,?,15%,-3,-7%,13µM*
